# Test results reported in PubChem BioAssay (Tox21).
# Values without a mark were called inactive. Results filed as inconclusive are left out. Where a call stands in place of a potency, no number is given. The source made the active and inactive calls. Unless noted, calls follow the shape of the full dose curve.
# Legend:
# [1] = Nuclear factor erythroid 2-related factor 2/antioxidant responsive element (Nrf2/ARE) small molecule agonists: qHTS cell viability counter screen in human keratinocytes (AID 1919968; active = well fitted curve in the direction sought with a large enough effect in the repeat runs; an effect the other way counts as inactive or inconclusive; also: nearly all actives have a fitted effect of over 55% in size; also: potency is read from the fitted curve at half-maximal effect)
# Procedure, shortened: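 KeratinoSens cells (HaCaT keratinocytes stably carrying an ARE-luciferase reporter) were seeded at 1,500 cells/well and rested 5 h at 37 C/5% CO2. They were then exposed to compounds in DMSO for 23 h. Viability was read by CellTiter-Fluor fluorescence after 1 h.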
# [2] = Nuclear factor erythroid 2-related factor 2/antioxidant responsive element (Nrf2/ARE) small molecule agonists: luciferase reporter gene qHTS assay in human keratinocytes (AID 1919969); also: nearly all actives have a fitted effect of over 35% in size; also: potency is read from the fitted curve at half-maximal effect
# [3] = molecular target: KiSS-1 receptor (Homo sapiens) (UniProt Q969F8); experiment: Human kisspeptin (KISS1R) small molecule agonists, calcium flux assay in KISS1R-HEK293 cells (AID 1920064; active = well fitted curve in the direction sought with a large enough effect in the repeat runs; an effect the other way counts as inactive or inconclusive)
# Procedure, shortened: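 HEK293 cells stably expressing human KISS1R were plated 18 h at 37 °C, loaded with calcium dye for 1 h at 37 °C, then given compound by pin tool. Fluorescence (Ex/Em 480/540) was read kinetically for 3 min.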
# [4] = G protein-coupled receptor (GPCR) small molecule agonists, calcium flux assay: HEK293 wild type cell line counter screen (AID 1920065)
# Procedure, shortened: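 Cells were plated and cultured 18 h at 37 C/5% CO2, then loaded with calcium dye for 1 h at 37 C. Compounds in DMSO were pin-transferred in agonist mode, and fluorescence (Ex/Em 480/540) was read kinetically for 3 min at 1 s intervals.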
# [5] = p53 small molecule agonists, cell-based qHTS assay with human liver microsomes (AID 1963577)
# Procedure, shortened: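 Compounds act here after metabolic activation: human liver microsomes and NADPH, both at 0.5 mg/mL final, were co-added to p53RE-bla cells. Incubation ran 16 h at 37 C, followed by LiveBLAzer detection.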
# [6] = p53 small molecule agonists, cell-based qHTS assay with rat liver microsomes (AID 1963578)
# Procedure, shortened: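 Read-out is beta-lactamase reporter fluorescence (LiveBLAzer, 2 h, room temperature, dark) in p53RE-bla cells treated 16 h at 37 C with compound, rat liver microsomes and NADPH, both 0.5 mg/mL final.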
# [7] = molecular target: Muscarinic acetylcholine receptor M1 (Homo sapiens) (UniProt P11229); experiment: Cholinergic receptor muscarinic 1 (CHRM1) small molecule agonists, cell-based qHTS assay (AID 1963589); also: nearly all actives have a fitted effect of over 35% in size; also: potency is read from the fitted curve at half-maximal effect
# Procedure, shortened: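 CHO cells stably expressing human CHRM1, seeded 18 h at 37 C/5% CO2, dye-loaded 1 h at 37 C, then given compound in agonist mode; intracellular calcium fluorescence read kinetically at 1 s intervals. Fifteen concentrations, three independent runs.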
# [8] = molecular target: Beta-2 adrenergic receptor (Homo sapiens) (UniProt P07550); experiment: Adrenergic beta2 receptor (ADRB2) small molecule antagonists, cell-based qHTS assay (AID 1963592); also: nearly all actives have a fitted effect of over 50% in size; also: potency is read from the fitted curve at half-maximal effect
# Procedure, shortened: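 Cells (CHO, stable ADRB2 overexpression) incubated 18-20hr at 37C; compounds added from DMSO; agonist mix (1nM isoproterenol, 100uM IBMX, 25uM Ro-20-1724) added; 0.5hr RT; d2-cAMP and anti-cAMP-cryptate added; 1hr RT; 665/615 nm read.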
# [9] = molecular target: D(2) dopamine receptor (Homo sapiens) (UniProt P14416); experiment: Dopamine D2 receptor (DRD2) small molecule agonists, cell-based qHTS assay (AID 1963594); also: nearly all actives have a fitted effect of over 35% in size
# Procedure, shortened: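 cAMP accumulation in DRD2-HEK293 cells measured by HTRF after 1 h detection; compounds added 10 min before NKH477 (200nM […]) forskolin-analogue stimulation, 30 min at room temperature, with Ro20-1724 present at 0.1 mM final.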
# [10] = p53 small molecule agonists, cell-based qHTS assay with rat liver microsomes: qHTS cell viability counter screen (AID 1963580); also: nearly all actives have a fitted effect of over 45% in size
# Procedure, shortened: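 Intracellular ATP, by CellTiter-Glo luminescence, defines viability. HCT-116 p53RE-bla cells, 4,000 per well, were compound-treated in the presence of rat liver microsomes and NADPH for 16 h at 37 C.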
# [11] = p53 small molecule agonists, cell-based qHTS assay: qHTS cell viability counter screen (AID 1963581); also: nearly all actives have a fitted effect of over 45% in size
# Procedure, shortened: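 p53RE-bla HCT-116 cells were exposed to compounds for 16 h at 37 C; after the beta-lactamase FRET read in the same wells, CellTiter-Glo was added and luminescence (intracellular ATP) read after 30 min at room temperature.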
# [12] = molecular target: 5-hydroxytryptamine receptor 2A (Homo sapiens) (UniProt P28223); experiment: 5-hydroxytryptamine receptor 2A (HTR2A) small molecule agonists, cell-based qHTS assay (AID 1963587); also: nearly all actives have a fitted effect of over 30% in size; also: potency is read from the fitted curve at half-maximal effect
# Procedure, shortened: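 Kinetic calcium-flux fluorescence (2 min, 1 sec intervals) after compound addition in agonist mode. HTR2A-CHO cells were cultured 18 h, then dye-loaded 1 h at 37 C.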
# [13] = molecular target: Muscarinic acetylcholine receptor M1 (Homo sapiens) (UniProt P11229); experiment: Cholinergic receptor muscarinic 1 (CHRM1) small molecule antagonists, cell-based qHTS assay (AID 1963588); also: nearly all actives have a fitted effect of over 40% in size; also: potency is read from the fitted curve at half-maximal effect
# Procedure, shortened: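 CHRM1-CHO calcium-flux assay, antagonist mode. Cells were seeded 18 h, dye-loaded 1 h at 37 C and given compound for 5 min at RT, then acetylcholine was added at 50nM. FDSS fluorescence was read 3 min; 15 concentrations, three runs.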
# [14] = molecular target: D(2) dopamine receptor (Homo sapiens) (UniProt P14416); experiment: Dopamine D2 receptor (DRD2) small molecule antagonists, cell-based qHTS assay (AID 1963595; active = well fitted inhibition curve with a large enough effect in the signal ratio in the repeat runs, with a control signal flat; the % refers to the signal ratio; also: potency is read from the fitted curve at half-maximal effect)
# Procedure, shortened: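 Human DRD2 antagonist qHTS measuring cAMP by HTRF. The cells are exposed to compound for 10 min, then to NKH477 (200 nM) and quinpirole (12 nM) for 30 min at RT, with Ro20-1724 (0.1 mM) present throughout.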
# [15] = molecular target: Gonadotropin-releasing hormone receptor (Homo sapiens) (UniProt P30968); experiment: Human gonadotropin-releasing hormone receptor (GnRHR) small molecule agonists, calcium flux assay in GnRHR-HEK293 cells (AID 1920063); also: nearly all actives have a fitted effect of over 35% in size; also: potency is read from the fitted curve at half-maximal effect
# Procedure, shortened: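 HEK293 cells stably expressing human GnRHR were plated 18 h at 37 °C, loaded with calcium dye 1 h at 37 °C, then given compound in agonist mode; fluorescence (Ex/Em 480/540) read kinetically for 3 min at 1 s intervals.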
# [16] = p53 small molecule agonists, cell-based qHTS assay with human liver microsomes: qHTS cell viability counter screen (AID 1963579); also: nearly all actives have a fitted effect of over 45% in size; also: potency is read from the fitted curve at half-maximal effect
# Procedure, shortened: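 Cells carrying the p53 response-element beta-lactamase reporter are treated for 16 h at 37 C with test compounds in the presence of human liver microsomes and NADPH (both 0.5 mg/mL final); ATP-based CellTiter-Glo luminescence then reports viability.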
# [17] = molecular target: 5-hydroxytryptamine receptor 2A (Homo sapiens) (UniProt P28223); experiment: 5-hydroxytryptamine receptor 2A (HTR2A) small molecule antagonists, cell-based qHTS assay (AID 1963586); also: nearly all actives have a fitted effect of over 45% in size; also: potency is read from the fitted curve at half-maximal effect
# Procedure, shortened: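 Antagonist-mode intracellular calcium assay: DOI (4 nM) added after 5 min compound pre-incubation at room temperature to dye-loaded HTR2A-CHO cells. Fluorescence followed for 3 min, sampled every second.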
# [18] = cAMP Responsive Elements (CRE) small molecule agonists, cell-based qHTS assay (AID 1963590)
# Procedure, shortened: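 CRE-bla HEK 293T cells in DMEM with 10% dialyzed FBS, NEAA, pyruvate and 25 mM HEPES were plated 18 h at 37 C/5% CO2, then exposed to compounds in DMSO for 3 h before LiveBLAzer B/G FRET substrate addition.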
# [19] = cAMP Responsive Elements (CRE) small molecule antagonists, cell-based qHTS assay (AID 1963591; active = well fitted inhibition curve with a large enough effect in the signal ratio in the repeat runs, not every such curve was filed as active; the % refers to the signal ratio)
# Procedure, shortened: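 CRE-bla HEK293T cells were plated 18 h at 37 °C/5% CO2, pinned with compound in DMSO, then stimulated with NKH477 at 0.25 uM final for 3 h. LiveBLAzer B/G FRET substrate was added and plates incubated 2 h at room temperature.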
# [20] = molecular target: Beta-2 adrenergic receptor (Homo sapiens) (UniProt P07550); experiment: Adrenergic beta2 receptor (ADRB2) small molecule agonists, cell-based qHTS assay (AID 1963593);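 also: CHO cells stably overexpressing human ADRB2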
# Procedure, shortened: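 CHO cells stably over-expressing ADRB2 were plated overnight at 37C, then dosed with compounds plus a stimulation mix containing 100uM IBMX and 25uM Ro-20-1724 for 0.5hr at room temperature. cAMP was measured by HTRF competition, 1hr.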
# Gonadotropin-releasing hormone receptor (Homo sapiens), sequence (P30968 whole entry, looked up): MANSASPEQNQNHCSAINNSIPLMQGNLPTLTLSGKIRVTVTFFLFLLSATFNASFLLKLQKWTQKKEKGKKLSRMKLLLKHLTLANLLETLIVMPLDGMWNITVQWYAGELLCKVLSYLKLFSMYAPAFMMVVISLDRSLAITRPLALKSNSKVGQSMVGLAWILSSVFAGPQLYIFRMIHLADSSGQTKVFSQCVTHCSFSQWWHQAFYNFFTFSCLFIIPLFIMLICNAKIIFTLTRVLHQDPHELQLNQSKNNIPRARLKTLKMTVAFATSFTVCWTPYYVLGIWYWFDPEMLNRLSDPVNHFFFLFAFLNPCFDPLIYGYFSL
# 5-hydroxytryptamine receptor 2A (Homo sapiens), sequence (P28223 whole entry, looked up): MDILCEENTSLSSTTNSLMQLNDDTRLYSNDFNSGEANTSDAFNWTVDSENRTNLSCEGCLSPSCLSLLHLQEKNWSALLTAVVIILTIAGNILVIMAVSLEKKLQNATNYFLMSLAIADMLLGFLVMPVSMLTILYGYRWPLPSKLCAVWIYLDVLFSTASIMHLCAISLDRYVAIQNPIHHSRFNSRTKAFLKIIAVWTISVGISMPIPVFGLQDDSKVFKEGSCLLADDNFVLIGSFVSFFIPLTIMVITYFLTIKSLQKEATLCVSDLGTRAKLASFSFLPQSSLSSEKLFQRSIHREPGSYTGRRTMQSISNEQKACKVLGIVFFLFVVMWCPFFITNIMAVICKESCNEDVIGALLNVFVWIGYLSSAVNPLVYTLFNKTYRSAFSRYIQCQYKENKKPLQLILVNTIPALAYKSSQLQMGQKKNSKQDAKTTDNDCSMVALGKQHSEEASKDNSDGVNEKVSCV
# Beta-2 adrenergic receptor (Homo sapiens), sequence (P07550 whole entry, looked up): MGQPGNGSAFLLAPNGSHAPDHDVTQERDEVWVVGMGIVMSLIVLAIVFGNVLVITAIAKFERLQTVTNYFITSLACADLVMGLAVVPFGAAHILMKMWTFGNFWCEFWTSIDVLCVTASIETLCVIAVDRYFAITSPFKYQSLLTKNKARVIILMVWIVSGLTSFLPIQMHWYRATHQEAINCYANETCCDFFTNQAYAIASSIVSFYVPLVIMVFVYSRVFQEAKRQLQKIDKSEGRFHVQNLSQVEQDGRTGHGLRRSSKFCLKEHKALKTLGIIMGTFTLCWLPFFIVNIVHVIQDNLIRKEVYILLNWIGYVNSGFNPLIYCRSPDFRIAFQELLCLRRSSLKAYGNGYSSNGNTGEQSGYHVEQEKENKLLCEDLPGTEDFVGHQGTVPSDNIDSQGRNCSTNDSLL
# Muscarinic acetylcholine receptor M1 (Homo sapiens), sequence (P11229 whole entry, looked up): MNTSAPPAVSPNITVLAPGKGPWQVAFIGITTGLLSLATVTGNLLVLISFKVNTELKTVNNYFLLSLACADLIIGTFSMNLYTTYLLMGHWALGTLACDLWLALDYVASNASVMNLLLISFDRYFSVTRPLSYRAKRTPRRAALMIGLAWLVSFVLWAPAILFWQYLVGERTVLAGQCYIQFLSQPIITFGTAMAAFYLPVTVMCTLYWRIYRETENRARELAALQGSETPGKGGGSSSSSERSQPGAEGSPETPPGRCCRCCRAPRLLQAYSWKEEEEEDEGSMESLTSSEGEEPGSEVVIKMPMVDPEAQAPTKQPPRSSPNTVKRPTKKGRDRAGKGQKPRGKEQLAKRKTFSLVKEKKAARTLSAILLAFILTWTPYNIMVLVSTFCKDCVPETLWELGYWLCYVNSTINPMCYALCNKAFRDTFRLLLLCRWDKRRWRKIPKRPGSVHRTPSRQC
# KiSS-1 receptor (Homo sapiens), sequence (Q969F8 whole entry, looked up): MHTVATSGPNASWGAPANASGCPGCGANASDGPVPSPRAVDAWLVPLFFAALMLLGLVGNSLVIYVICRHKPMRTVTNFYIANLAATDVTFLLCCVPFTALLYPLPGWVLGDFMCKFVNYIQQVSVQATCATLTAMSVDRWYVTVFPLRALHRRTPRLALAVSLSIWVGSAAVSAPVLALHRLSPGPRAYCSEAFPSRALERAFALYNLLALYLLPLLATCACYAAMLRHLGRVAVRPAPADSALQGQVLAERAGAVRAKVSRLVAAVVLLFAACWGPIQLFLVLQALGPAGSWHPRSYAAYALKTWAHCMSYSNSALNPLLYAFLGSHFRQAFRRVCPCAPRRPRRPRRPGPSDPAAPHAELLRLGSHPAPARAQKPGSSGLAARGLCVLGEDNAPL
# D(2) dopamine receptor (Homo sapiens), sequence (P14416 whole entry, looked up): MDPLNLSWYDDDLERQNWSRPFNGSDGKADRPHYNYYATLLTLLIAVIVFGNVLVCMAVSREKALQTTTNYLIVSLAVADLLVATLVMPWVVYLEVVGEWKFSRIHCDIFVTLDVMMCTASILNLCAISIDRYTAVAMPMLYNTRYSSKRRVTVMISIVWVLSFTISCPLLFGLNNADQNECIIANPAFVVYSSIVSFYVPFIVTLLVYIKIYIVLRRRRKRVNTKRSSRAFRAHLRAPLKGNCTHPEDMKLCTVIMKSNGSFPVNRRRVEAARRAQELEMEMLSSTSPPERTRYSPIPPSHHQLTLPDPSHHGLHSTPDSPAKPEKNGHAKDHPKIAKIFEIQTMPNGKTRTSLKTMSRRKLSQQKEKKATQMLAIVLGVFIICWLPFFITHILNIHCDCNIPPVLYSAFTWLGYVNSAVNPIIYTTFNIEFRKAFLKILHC
Compound,Potency [1],Potency [2],Potency [3],Potency [4],Potency [5],Potency [6],Potency [7],Potency [8],Potency [9],Potency [10],Potency [11],Potency [12],Potency [13],Potency [14],Potency [15],Potency [16],Potency [17],Potency [18],Potency [19],Potency [20]
CC1(C)CCC(C)(C)c2cc(C(=O)Nc3ccc(C(=O)O)cc3)ccc21,inactive,inactive,inactive,inactive,inactive,inactive,inactive,inactive,inactive,,,,,,,,,,,
CC(C)c1ccc(O)c(C(C)C)c1,inactive,68.6 µM (active),inactive,inactive,inactive,inactive,inactive,inactive,inactive,inactive,inactive,54.9 µM (active),inactive,inactive,,,,,,
CC(CCc1ccc2c(c1)OCO2)NN (stereo unspecified),inactive,inactive,,,,,inactive,inactive,inactive,inactive,inactive,inactive,inactive,inactive,inactive,inactive,inactive,inactive,inactive,inactive
CCc1cc(C2=C(C(=O)O)N(c3ccccc3C(F)(F)F)S(=O)(=O)c3ccccc32)cc2c1OCO2,inactive,inactive,,,,inactive,inactive,,,inactive,inactive,inactive,inactive,inactive,inactive,inactive,inactive,,,
CC(=O)NCCCS(=O)(=O)O,inactive,inactive,,,inactive,inactive,23.8 µM (active),inactive,inactive,inactive,inactive,,inactive,inactive,15 µM (active),inactive,inactive,inactive,inactive,
O=C1C=CC(=O)N1c1cccc(N2C(=O)C=CC2=O)c1,54.5 µM (active),4.86 µM (active),inactive,inactive,inactive,inactive,inactive,,,,,,inactive,,,40.8 µM (active),inactive,,,
CCCCC(=O)O[C@]1(C(=O)CO)[C@@H](C)C[C@H]2[C@@H]3CCC4=CC(=O)C=C[C@]4(C)[C@@]3(F)[C@@H](O)C[C@@]21C,inactive,inactive,inactive,inactive,inactive,inactive,inactive,inactive,inactive,inactive,,,inactive,inactive,,,,,,
Cc1[nH]cnc1C[C@H]1CCc2c(C)c3ccccc3n2C1=O,inactive,inactive,inactive,inactive,inactive,inactive,inactive,23.7 µM (active),inactive,inactive,,42.6 µM (active),25.9 µM (active),53.1 µM (active),,inactive,1.46 µM (active),inactive,inactive,
